The panel holds about 83,000 compounds, 20% with a hit somewhere; the sample as a whole holds those more often.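 Cells were grown in 96-well plates and exposed to the test compound at a single concentration for 48 hours; results are reported as percent growth, with values below 10 considered active.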 Values without a mark were called inactive. Activity calls are given as the source filed them.

The values that follow come from PubChem BioAssay (NCI).

Common to all, as to assay: NCI-60 one-dose screen, 48 h (100 = growth as untreated, 0 = no growth, -100 = all killed)
Holding throughout (conditions): 10 µM unless noted

The test system of test [1] is SK-MEL-2 melanoma.
The subject of test [2] is EKVX NSCLC.
Test [3] has as its system SN12C renal.
Test [4] relates to UO-31 renal.
The subject of test [5] is TK-10 renal.
In test [6] the test system is CAKI-1 renal.
Test [7] relates to A498 renal.
The subject of test [8] is CCRF-CEM leukemia.
The subject of test [9] is MOLT-4 leukemia.
In test [10] the test system is SR leukemia.
Test [11] has as its system RPMI-8226 leukemia.
Test [12] has as its system OVCAR-8 ovarian.
The test system of test [13] is OVCAR-5 ovarian.
The test system of test [14] is OVCAR-4 ovarian.
Test [15] concerns SK-OV-3 ovarian.
In test [16] the test system is IGROV1 ovarian.
Test [17] relates to OVCAR-3 ovarian.
Test [18] concerns HS 578T breast.
Test [19] has as its system NCI/ADR-RES ovarian.
Test [20] deals with ACHN renal.

Consider `Cc1cc(N2CCCCC2)cc(C)c1-c1csc(NC(=O)c2ccncc2)n1`, for which the growth in [1] was 95.6%; in test [2] it was 32.9%; in test [3] it was 49.1%; in test [4], 36.9%; in test [5], 77.3%; in [6] it was 49.5%. Further, the growth in test [7] was 42.9%; in [8], 47.3%; in [9], 43.7%; in test [10], 37.7%; in test [11], 37.5%; in test [12] it was 51.2%. The growth in [13] is 92.6%; in test [14] it was 24.2%; in [15], 62.6%; in test [16] it was 64.4%; in [17], 50.5%; in test [18], 75.2%. In [19], the growth was 56.4%.

Turning to `O=S(=O)(Nc1ccc(F)cc1F)c1ccc(-c2cnc(C3CC3)o2)cc1`, the growth is 36.7% in test [1]; 41.1% in test [2]; 42.9% in test [3]; 40% in test [4]; 67.2% in [5]; 25% in test [6]. Moreover, the growth in [7] is -3.02% (active); in test [8], 19.3%; in [9], 28.3%; in test [10], 10.9%; in test [11] it was 18.1%; in test [12] it was 38.4%. Besides, the growth in test [13] was 51.8%; in [14], 46.8%; in test [15], 45.6%; in test [16], 32.6%; in test [17], 13.4%; in [18] it was 27.4%. Further, the growth in test [19] was 19.4%.

`CCCCCCCCCCCCCCCCOCCCOP(=O)(O)C1CCCN(O)C1=O` (stereo not given): the growth was 36% in test [1]; 33.9% in test [2]; 16.3% in test [3]; 5.07% (active) in [4]; 33.1% in [5]; 16.6% in test [6]. Moreover, the growth in [7] was 1.39% (active); in test [8] it was 5.85% (active); in test [9], 7.18% (active); in test [10], 7.77% (active); in test [11], 10.9%; in [12], 23.8%. Further, the growth is 20% in test [13]; 16.5% in test [14]; 34.4% in [15]; -2.28% (active) in test [16]; 17.3% in test [17]; 83.1% in test [18]. In test [19], the growth was 8.85% (active).

Consider `O=C(Nc1cccc(-c2ccc(Cl)c(C(F)(F)F)c2)c1)C1CCN(Cc2cccc3cccnc23)CC1`, for which the growth in test [1] is 31.6%; in test [2] it was 34.6%; in test [3], 4.06% (active); in test [4], 2.47% (active); in [5] it was 80.6%; in test [6], -52.5% (active). The growth in test [7] was 58.7%; in test [8], 4.08% (active); in test [9], -9.69% (active); in test [10], -25.7% (active); in [11] it was -27.3% (active); in test [12] it was -38.3% (active). For the same compound, the growth in test [13] is 70.2%; in test [14] it was 17.4%; in test [15], 55.4%; in test [16], -56.2% (active); in test [17], -66.4% (active); in [18] it was 5.48% (active). Besides, in test [19], the growth is 0.0048% (active).

Regarding `Nc1nc2ccc(-c3nc4ccc5[nH]ncc5c4c4c3CCCC4)cc2s1`, the growth in test [1] is 96.5%; in test [2], 117%; in test [3], 98.8%; in test [4] it was 85.7%; in [5], 96.3%; in test [6] it was 99.7%. For the same compound, the growth is 109% in test [7]; 107% in [8]; 104% in [9]; 95.9% in [10]; 115% in [11]; 100% in [12]. In addition, the growth is 105% in test [13]; 107% in test [14]; 94.4% in [15]; 102% in test [16]; 110% in [17]; 103% in [19].

For the compound `O=C(/C=C/c1cccs1)Nc1ncc(Cc2ccccc2F)s1`, the growth in [1] is 46.5%; in test [2], 26.1%; in [3], 41.3%; in test [4] it was 36.2%; in test [5], 49.6%; in test [20] it was 31.5%. Besides, the growth was 4.45% (active) in [7]; 14.4% in test [8]; 23.7% in test [11]; 29.8% in test [12]; 34.5% in test [13]; 48% in [14]. For the same compound, the growth was 27.5% in test [15]; 35.4% in test [16]; -6.37% (active) in [17]; 16% in test [18]; 11.6% in [19].

`CN1CCN(C(=O)c2ccc(NC(=O)c3cc4c(nn3)NCCN4Cc3cc(Cl)ccc3Cl)cc2)CC1`: the growth in test [1] is 78.8%; in test [2] it was 85.8%; in test [3] it was 74.9%; in test [4], 60.5%; in [5] it was 92.1%; in test [6] it was 75.1%. The growth is 43.7% in test [7]; 42% in test [8]; 39.6% in [9]; 0.181% (active) in [10]; 65.3% in test [11]; 91.1% in test [12]. In addition, the growth in test [13] is 56.4%; in test [14] it was 72.8%; in test [15], 88.4%; in [16] it was 81.3%; in test [17] it was 89.8%; in [18], 76.9%. Besides, the growth in test [19] is 95.7%.

In the case of `CCOC(=O)c1ccc2c(c1)nc(-c1ccccc1)n2C1CCCCC1`, the growth is 86.1% in [1]; 83% in [2]; 105% in [3]; 84% in test [4]; 116% in [5]; 101% in test [6]. Moreover, the growth in test [7] was 97.8%; in test [8] it was 79.4%; in [9] it was 85.5%; in [10], 62.9%; in test [11], 63.7%; in test [12], 89.5%. In addition, the growth was 117% in test [13]; 102% in test [14]; 36.7% in test [15]; 106% in test [16]; 108% in test [17]; 111% in test [18]. Besides, the growth in test [19] was 105%.

As for `COc1ccc(C/C(C)=C(\c2ccc(Cl)cc2)c2ccc(OCCN3CCCCC3)cc2)cc1`, the growth is 97% in test [1]; 102% in [2]; 94.3% in test [3]; 73.9% in [4]; 97% in test [5]; 86.9% in [6]. Moreover, the growth in test [7] was 120%; in test [8] it was 90.1%; in [9] it was 75.4%; in [10], 80.6%; in test [11] it was 90.6%; in [12], 94.9%. Moreover, the growth was 81.4% in test [13]; 102% in [14]; 103% in [15]; 99.9% in test [16]; 114% in test [17]; 108% in [19].

Regarding `COc1ccc(-c2nc3c(ncc4ccc(=O)[nH]c43)s2)cc1`, the growth in test [1] is 106%; in test [2] it was 63.8%; in [3], 78.2%; in [4], 72.1%; in test [5], 73.8%; in test [7], 42.3%. The growth was 72.6% in [8]; 31.8% in test [9]; 45.5% in test [10]; 69.2% in [11]; 83.9% in test [12]; 90% in test [13]. In addition, the growth in [14] was 98.8%; in test [15], 102%; in test [16] it was 67.5%; in [17] it was 85.5%; in [19] it was 74.6%.

On to `COc1cc2c(c(OC)c1OC)CCC(c1cccc(NC(=O)c3ccc(Br)cc3)c1)O2` (stereo not given), for which the growth in [1] was 87.4%; in [2], 77.2%; in [3], 85.7%; in test [4], 66.6%; in test [5], 89.9%; in [6], 90.3%. Besides, the growth in test [7] is 69.3%; in [8], 67%; in [10], 35%; in [11], 56.8%; in [12], 85.3%; in [14], 67.4%. For the same compound, the growth in test [15] is 75%; in test [16] it was 71%; in test [17], 90.8%; in [18] it was 90.4%; in test [19] it was 84.1%.

On to `COc1ccc2c(c1)c(-c1nc(-c3c[nH]c4ccncc34)cs1)cn2C`, for which the growth is -45.2% (active) in test [1]; -53.3% (active) in [2]; -72% (active) in test [3]; -88% (active) in [4]; 43.4% in test [5]; -86.3% (active) in test [6]. For the same compound, the growth in test [7] is 65.7%; in [8], -45.2% (active); in test [9], -42.8% (active); in [10], -26% (active); in [11], -36.7% (active); in test [12] it was -52.2% (active). The growth was -72.9% (active) in test [13]; -71.4% (active) in test [14]; 106% in test [15]; -83.8% (active) in [16]; -90.5% (active) in test [17]; -48.3% (active) in test [18]. The growth in [19] is -52.8% (active).
